According to PubChem BioAssay:
For part of these data: Results with a measured potency or affinity are listed apart. The source made the active and inactive calls.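 Rule for the calls, unless noted: active = compound raising the membrane signal above positive-control mean plus 3 SD in both repeats, and a primary screen hit; inactive = the rest.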

Columns and labels:
[1] = tested on: TRPC4 beta (transient receptor potential cation channel C4), mouse; assay: activators of mouse TRPC4 channel, confirmation, cell-based, Fluo4 calcium, HEK293 TRPC4beta/mu-opioid, duplicates, 10 µM (AID 2426;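 active = fluorescence ratio normalized to control raised more than 50% in primary screen plus both repeat runs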); conditions: Fluo4 calcium fluorescence, at 10 µM; active compounds read high
[2] = tested on: transient receptor potential cation channel C4 beta (TRPC4), mouse; assay: activators of mouse TRPC4 channel, confirmation, cell-based, second round, Fluo4, HEK293 TRPC4beta/mu-opioid, 1 µM (AID 2461;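 active = primary screen active and over 50% activation in each of two duplicate runs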); conditions: Fluo4 calcium fluorescence, at 1 µM; active compounds read high
[3] = tested on: TRPC4 (transient receptor potential cation channel C4 beta), mouse; assay: positive allosteric modulators of mouse TRPC4, confirmation, cell-based, second round, Fluo-4, HEK293 TRPC4beta/mu-opioid, 1 µM (AID 2554;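 active = primary screen hit whose fluorescence ratio, in both repeats, exceeds the weak agonist control mean by 3 SD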); conditions: DAMGO EC20, Fluo-4 calcium flux, at 1 µM; active compounds read high
[4] = tested on: TRPC4 beta (transient receptor potential cation channel C4), mouse; assay: positive allosteric modulators of mouse TRPC4, confirmation, cell-based, Fluo-4, HEK293 TRPC4beta/mu-opioid (AID 2555;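 active = primary screen hit whose calcium fluorescence ratio, in both repeats, exceeds the weak agonist control mean by 3 SD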); conditions: DAMGO EC20, Fluo-4 calcium flux, at 10 µM; active compounds read high
[5] = biological target: Short transient receptor potential channel 4 (Mus musculus) (UniProt Q9QUQ5); assay: inhibitors of mouse TRPC4 channel, confirmation, cell-based, Fluo4, HEK293 TRPC4beta/mu-opioid (AID 2636;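 active = calcium signal cut by more than 3 SD below the full-agonist control yet still positive, in both repeats and the earlier primary screen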); conditions: DAMGO, Fluo4 calcium flux, at 10 µM; active compounds read high
Sequence of Short transient receptor potential channel 4 (Mus musculus) (Q9QUQ5 whole entry, looked up): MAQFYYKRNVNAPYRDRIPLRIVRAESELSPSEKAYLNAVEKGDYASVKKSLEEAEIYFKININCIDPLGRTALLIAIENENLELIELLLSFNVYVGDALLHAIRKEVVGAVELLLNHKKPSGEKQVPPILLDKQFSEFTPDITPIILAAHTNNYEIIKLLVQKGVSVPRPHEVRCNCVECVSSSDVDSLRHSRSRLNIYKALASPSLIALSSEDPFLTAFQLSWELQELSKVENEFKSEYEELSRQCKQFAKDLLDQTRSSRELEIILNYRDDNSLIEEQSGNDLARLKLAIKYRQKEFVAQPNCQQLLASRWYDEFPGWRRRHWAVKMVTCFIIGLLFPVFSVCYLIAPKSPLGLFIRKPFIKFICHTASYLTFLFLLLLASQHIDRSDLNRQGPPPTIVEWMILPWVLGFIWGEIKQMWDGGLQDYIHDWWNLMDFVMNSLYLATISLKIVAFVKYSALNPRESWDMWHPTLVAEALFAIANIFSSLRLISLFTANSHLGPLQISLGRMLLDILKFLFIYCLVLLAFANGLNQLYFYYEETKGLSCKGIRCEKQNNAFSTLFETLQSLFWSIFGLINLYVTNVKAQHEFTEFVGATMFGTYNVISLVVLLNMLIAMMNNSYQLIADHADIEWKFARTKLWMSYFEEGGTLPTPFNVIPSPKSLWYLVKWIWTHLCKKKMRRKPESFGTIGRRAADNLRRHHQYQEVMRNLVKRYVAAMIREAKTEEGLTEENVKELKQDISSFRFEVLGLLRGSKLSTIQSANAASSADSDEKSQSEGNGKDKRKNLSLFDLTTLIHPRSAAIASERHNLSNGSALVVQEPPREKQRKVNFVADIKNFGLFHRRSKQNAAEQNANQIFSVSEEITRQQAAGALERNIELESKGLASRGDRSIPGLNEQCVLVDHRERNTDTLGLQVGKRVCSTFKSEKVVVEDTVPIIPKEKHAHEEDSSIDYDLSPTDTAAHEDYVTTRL

[6] = biological target: Short transient receptor potential channel 4 (Mus musculus) (UniProt Q9QUQ5); assay: inhibitors of mouse TRPC4 channel, confirmation, cell-based, second round, Fluo4, HEK293 TRPC4beta/mu-opioid, 1 µM (AID 2637;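 active = calcium signal ratio cut to more than 3 SD under the fully stimulated control mean yet still positive, in both repeats and the primary screen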); conditions: Fluo4 calcium flux, DAMGO, at 1 µM; active compounds read high
[7] = biological target: Short transient receptor potential channel 4 (Mus musculus) (UniProt Q9QUQ5); assay: mouse TRPC4 channel activators, dose response, cell-based, HEK293 TRPC4/mu-opioid, Fluo-4 calcium (AID 434937;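 active = primary screen activator hit with a dose response curve and TRPC4 channel activation at any tested dose; inactive = no activation, no dose response, or not a primary hit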)
[8] = biological target: Short transient receptor potential channel 4 (Mus musculus) (UniProt Q9QUQ5); assay: TRPC4 positive allosteric modulators, dose response, cell-based, HEK293 TRPC4/mu-opioid, Fluo-4 calcium, EC20 DAMGO (AID 434941;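 active = earlier screen potentiator hit that boosts the TRPC4 ion channel at some dose, with a dose response; inactive = no potentiation, no dose response, or not a prior hit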;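 note: calcium entry triggered by an EC20 dose of DAMGO at the co-expressed mu-opioid receptor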)
[9] = biological target: Short transient receptor potential channel 4 (Mus musculus) (UniProt Q9QUQ5); assay: mouse TRPC4 channel inhibitors, dose response, cell-based, HEK293 TRPC4/mu-opioid, Fluo-4 calcium (AID 434942;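 active = primary screen inhibitor hit that blocks the TRPC4 channel at some tested dose, yielding a dose curve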)
[10] = biological target: Short transient receptor potential channel 6 (Mus musculus) (UniProt Q61143); assay: inhibition of mouse TRPC6 channel, confirmation, selectivity assay for TRPC4 inhibitor project, cell-based, HEK293, membrane potential dye, duplicate (AID 434948;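 active = active in primary screen and both duplicates, each dropping signal beyond three positive-control SD with fluorescence still positive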); conditions: HEK293 TRPC6, membrane potential dye fluorescence, at 10 µM, stimulated with maximal-effect acetylcholine; active compounds read high
Sequence of Short transient receptor potential channel 6 (Mus musculus) (Q61143 whole entry, looked up): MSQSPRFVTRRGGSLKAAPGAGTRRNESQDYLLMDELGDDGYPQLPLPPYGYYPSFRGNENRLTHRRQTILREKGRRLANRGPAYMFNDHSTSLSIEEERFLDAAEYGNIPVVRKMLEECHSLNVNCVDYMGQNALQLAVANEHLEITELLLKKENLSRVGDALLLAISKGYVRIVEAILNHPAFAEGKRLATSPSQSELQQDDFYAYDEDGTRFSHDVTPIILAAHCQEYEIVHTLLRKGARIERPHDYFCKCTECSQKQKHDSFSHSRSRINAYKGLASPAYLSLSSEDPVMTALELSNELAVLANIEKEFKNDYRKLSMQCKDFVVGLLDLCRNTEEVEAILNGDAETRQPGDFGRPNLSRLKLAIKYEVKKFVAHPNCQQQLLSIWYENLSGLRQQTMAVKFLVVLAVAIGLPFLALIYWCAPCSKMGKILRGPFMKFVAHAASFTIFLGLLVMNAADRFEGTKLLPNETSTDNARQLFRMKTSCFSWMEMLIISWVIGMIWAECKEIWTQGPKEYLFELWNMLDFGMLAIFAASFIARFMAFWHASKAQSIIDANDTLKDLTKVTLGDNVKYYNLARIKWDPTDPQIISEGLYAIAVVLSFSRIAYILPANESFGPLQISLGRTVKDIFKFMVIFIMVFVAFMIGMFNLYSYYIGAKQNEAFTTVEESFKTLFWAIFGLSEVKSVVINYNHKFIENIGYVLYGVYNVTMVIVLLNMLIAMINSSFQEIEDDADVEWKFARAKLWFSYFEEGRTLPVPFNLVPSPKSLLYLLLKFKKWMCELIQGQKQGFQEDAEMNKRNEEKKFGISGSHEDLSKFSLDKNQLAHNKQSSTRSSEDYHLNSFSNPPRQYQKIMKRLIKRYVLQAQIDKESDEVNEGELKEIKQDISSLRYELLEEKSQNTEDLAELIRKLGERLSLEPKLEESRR

[11] = biological target: Short transient receptor potential channel 6 (Mus musculus) (UniProt Q61143); assay: activation of mouse TRPC6 channel, confirmation, selectivity assay for TRPC4 activator project, cell-based, HEK293, membrane potential dye, duplicate (AID 434950;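 active = membrane potential signal rise above negative control mean plus 3 SD in both duplicates, also active in the earlier TRPC4 screen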); conditions: HEK293 TRPC6, membrane potential fluorescence, at 10 µM; active compounds read high
[12] = biological target: Short transient receptor potential channel 6 (Mus musculus) (UniProt Q61143); assay: TRPC6 potentiation by TRPC4 potentiator hits, confirmation, selectivity assay for TRPC4 potentiator project, HEK293 cells, membrane potential dye, duplicate (AID 434952); conditions: HEK293 TRPC6, membrane potential dye fluorescence, at 10 µM, maximal acetylcholine added after compound; active compounds read high
[13] = biological target: Short transient receptor potential channel 4 (Mus musculus) (UniProt Q9QUQ5); assay: calcium flux activators in TRPC4/5HT1a cells, counter-screen for TRPC4 activator project, cell-based, second counter screen, HEK293 TRPC4/5HT1a, Fluo-4 (AID 434977;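 active = calcium signal rise above buffer-control mean plus 5 SD in both duplicates, and also a hit in the primary screen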); conditions: Fluo-4 calcium flux, at 10 µM; active compounds read high
[14] = calcium flux inhibitors in TRPC4/5HT1a cells, confirmation, counter-screen for TRPC4 inhibitor project, cell-based, second counter screen, HEK293 TRPC4/5HT1a, Fluo-4 (AID 434978;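 active = primary screen active whose calcium signal fell more than 3 SD beyond the full-serotonin control mean in both duplicate plates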;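 note: serotonin given first at submaximal then at maximal dose after compound preincubation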); conditions: Fluo-4 calcium flux, at 10 µM, serotonin added to trigger calcium flux; active compounds read high
[15] = tested on: TRPC4 (mouse), co-expressed with 5HT1a in HEK293; assay: calcium flux potentiators in TRPC4/5HT1a cells, confirmation, counter-screen for TRPC4 potentiator project, cell-based, second counter screen, HEK293 TRPC4/5HT1a, Fluo-4 (AID 434979;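 active = signal rise over 3 SD above mean of control wells given weak agonist, in both repeats and first screen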); conditions: Fluo-4 calcium flux, at 10 µM, serotonin added at its EC20 dose; active compounds read high
[16] = calcium flux activation in mu-opioid HEK293 cells, confirmation, counter-screen for TRPC4 activator project, cell-based, HEK293 mu-opioid receptor line (AID 449723;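 active = hit in primary screen, with calcium signal over 5 SD above buffer well mean in both duplicates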;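 note: counter screen cells carry the mu-opioid receptor alone and lack TRPC4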); conditions: Fluo-4 calcium fluorescence, at 10 µM; active compounds read high
[17] = calcium flux enhancement in mu-opioid HEK293 cells, confirmation, counter-screen for TRPC4 allosteric potentiator project, cell-based, HEK293 mu-opioid receptor line (AID 449724;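 active = calcium signal rise more than 3 SD above the low-dose agonist control mean, in both duplicate plates and the primary screen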); conditions: Fluo-4 calcium flux, at 10 µM, compound added before EC20 DAMGO stimulus; active compounds read high

Compound	outcome [1]	outcome [2]	outcome [3]	outcome [4]	outcome [5]	outcome [6]	outcome [7]	outcome [8]	outcome [9]	outcome [10]	outcome [11]	outcome [12]	outcome [13]	outcome [14]	outcome [15]	outcome [16]	outcome [17]	potentiation [4]	potentiation [15]	potentiation [3]
O=S(=O)(NCC1NCCc2ccccc21)c1ccccc1 (stereo not given)	inactive	inactive	inactive	inactive	inactive	inactive	inactive	inactive	inactive	inactive	inactive	inactive	inactive	inactive	inactive	inactive	inactive	–	–	–
CNC(=S)NNC(=O)c1cccn(Cc2cccc(C(F)(F)F)c2)c1=O	inactive	inactive	inactive	–	inactive	inactive	inactive	inactive	inactive	inactive	inactive	inactive	inactive	inactive	inactive	inactive	inactive	14% (active)	–	–
CCCc1ccc(OCc2ccc(C(=O)N3CCSCC3)o2)cc1	inactive	inactive	inactive	–	inactive	inactive	inactive	inactive	inactive	inactive	inactive	inactive	inactive	inactive	–	inactive	inactive	36% (active)	30.2% (active)	–
CCOC(=O)CC(NS(=O)(=O)c1ccc(OC)c(C)c1)c1cccc([N+](=O)[O-])c1 (stereo not given)	inactive	inactive	inactive	inactive	inactive	inactive	inactive	inactive	inactive	inactive	inactive	inactive	inactive	inactive	inactive	inactive	inactive	–	–	–
CN1CCN(NC(=O)c2cccc(Br)c2)CC1	inactive	inactive	–	–	inactive	inactive	inactive	inactive	inactive	inactive	inactive	inactive	inactive	inactive	–	inactive	inactive	18% (active)	21.8% (active)	8% (active)
CCCCN(C)CCNC(=O)c1c[nH]c2ccc(S(=O)(=O)N(CC)CC)cc2c1=O	inactive	inactive	inactive	–	inactive	inactive	inactive	inactive	inactive	inactive	inactive	inactive	inactive	inactive	–	inactive	inactive	46% (active)	26.4% (active)	–
O=Cc1c(N2CCCCC2)nc2ccccn2c1=O	inactive	inactive	inactive	inactive	inactive	inactive	inactive	inactive	inactive	inactive	inactive	inactive	inactive	inactive	inactive	inactive	inactive	–	–	–
CC(C(=O)c1ccc(Br)cc1)[n+]1cccc(NC(=O)c2ccccc2)c1 (stereo not given)	inactive	inactive	inactive	inactive	inactive	inactive	inactive	inactive	inactive	inactive	inactive	inactive	inactive	inactive	inactive	inactive	inactive	–	–	–
COc1ccc(S(=O)(=O)n2nc(OC(=O)c3ccccc3Br)cc2N)cc1	inactive	inactive	inactive	inactive	inactive	inactive	inactive	inactive	inactive	inactive	inactive	inactive	inactive	inactive	inactive	inactive	inactive	–	–	–
COc1cccc(OCC(=O)NC2CCCCC2)c1	inactive	inactive	inactive	–	inactive	inactive	inactive	inactive	inactive	inactive	inactive	inactive	inactive	inactive	–	inactive	inactive	41% (active)	26.3% (active)	–
C=CCn1c(SCCN2CCCC2)nc2c([nH]c3ccccc32)c1=O	inactive	inactive	–	inactive	inactive	inactive	inactive	inactive	inactive	inactive	inactive	inactive	inactive	inactive	inactive	inactive	inactive	–	–	21% (active)
Cc1ccc(C(=O)C[n+]2cccc3cc(C)ccc32)cc1	inactive	inactive	inactive	inactive	inactive	inactive	inactive	inactive	inactive	inactive	inactive	inactive	inactive	inactive	inactive	inactive	inactive	–	–	–
COC(=O)c1ccc(NC(=O)CCN2CCN(Cc3ccccc3)CC2)cc1	inactive	inactive	–	inactive	inactive	inactive	inactive	inactive	inactive	inactive	inactive	inactive	inactive	inactive	–	inactive	inactive	–	12.9% (active)	25% (active)
COc1cc2nc(=S)n3[nH]c(CCn4nc(C)cc4C)nc3c2cc1OC	inactive	inactive	inactive	inactive	inactive	inactive	inactive	inactive	inactive	inactive	inactive	inactive	inactive	inactive	inactive	inactive	inactive	–	–	–
CC(=O)Cc1nsc(NC(=O)c2csc3c2CCCC3)n1	inactive	inactive	inactive	inactive	inactive	inactive	inactive	inactive	inactive	inactive	inactive	inactive	inactive	inactive	inactive	inactive	inactive	–	–	–
